Many of the other results were omitted from the sample, so hits are more common in it than they were.
AmpC no deterg – blocks E. coli AmpC beta-lactamase in detergent-free assay; P00811; AmpC nitrocefin hydrolysis, absorbance 480 nm, 0.0001% Triton; Potency, µM (series often up to 57.1 µM), actives largely listed as inhibitors; hit rate 0.52% among 330,000; further: nearly all actives have a fitted effect of over 20% in size
Target sequence (P00811 whole entry, looked up): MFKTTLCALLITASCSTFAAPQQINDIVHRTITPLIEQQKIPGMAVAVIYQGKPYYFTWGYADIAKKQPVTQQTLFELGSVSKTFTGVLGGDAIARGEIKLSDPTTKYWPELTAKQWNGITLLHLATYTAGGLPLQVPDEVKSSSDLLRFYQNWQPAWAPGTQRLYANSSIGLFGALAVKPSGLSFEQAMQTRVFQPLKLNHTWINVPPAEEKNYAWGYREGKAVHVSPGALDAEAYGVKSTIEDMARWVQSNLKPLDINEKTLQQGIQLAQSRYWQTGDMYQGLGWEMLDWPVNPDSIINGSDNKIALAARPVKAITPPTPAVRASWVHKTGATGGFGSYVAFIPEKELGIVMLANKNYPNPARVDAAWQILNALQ
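20 mM phosphate pH 7.0 + 0.01% (detergent screen) or 0.0001% Triton X-100; 5.3 nM AmpC reagent; cpd preinc 15 min RT; nitrocefin (800 uM stock) to start; A480 q20 s × 4 min; Activity was normalised to no-enzyme and no-compound control wells.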
AmpC inh detg – blocks E. coli AmpC beta-lactamase in detergent assay; P00811; AmpC hydrolysis of nitrocefin, absorbance 480 nm, 0.01% Triton; Potency, µM (highest dose often 114 µM), hits mostly inhibitors; hit rate 0.041% among 370,000; AID 485294; further: nearly all actives have a fitted effect of over 25% in size
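20 mM phosphate pH 7.0 + 0.01% (detergent screen) or 0.0001% Triton X-100; 5.3 nM AmpC reagent; cpd preinc 15 min RT; nitrocefin (800 uM stock) to start; A480 q20 s × 4 min; Activity was normalised to no-enzyme and no-compound control wells.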
A number is an active result; . = inactive; ? = inconclusive; / = no result shown; [ ] = another dose, or the depositor's remark. The call rests on the fitted dose curve; in most records, active means well fitted curve in the direction sought with a large enough effect; inconclusive means small, poorly fitted or top-dose-only effect, or another doubt; inactive means no such curve, though single readings can be large; an effect the other way counts as inactive or inconclusive.

SMILES	AmpC no deterg	AmpC inh detg
COc1ccc(OC)c2sc(NNC(=O)COc3ccccc3)nc12	.	.
Cc1ccccc1C(=O)NC(NC(=S)Nc1ccc(S(N)(=O)=O)cc1)C(Cl)(Cl)Cl (stereo not given)	20µM	.
CC(C)(C)OC(=O)N[C@@H](Cc1ccccc1)c1nnc(SCC(N)=O)o1	.	.
CCCCN(c1ccccc1)S(=O)(=O)c1cc2c3c(c1)C(C)C(=O)N3CCC2 (stereo not given)	/	.
CCOC(=O)/C=C/C(=O)Nc1ccc(S(=O)(=O)N2CCc3ccccc32)cc1	16µM	.
O=S(=O)(c1ccccc1)N1N=C(c2ccc(O)cc2)CC1c1ccco1 (stereo not given)	14µM	.
COc1ccc2nc(SCC(=O)N3CC(=O)Nc4ccccc43)c(C#N)cc2c1	.	?
CCOc1ccc(C2C(C#N)=C(N)SC(N)=C2C#N)cc1OCC	.	.
Cc1cccc(N2CCN(C(=O)C(Cc3ccccc3)n3cccc3)CC2)c1C (stereo not given)	1µM	?
O=C(NCc1ccco1)/C(=C/c1ccc(C(F)(F)F)cc1)c1nc2ccccc2[nH]1	18µM	.
COC(=O)C1(C)Nc2ccccc2C(=O)N1c1ccccc1C (stereo not given)	1µM	?
CCN(C(=O)Cn1ncc2c(=O)oc3ccc(C)cc3c21)c1cc(OC)ccc1OC	/	.
CCOC(=O)N1CCc2c(sc3c2c(=O)n(-c2ccc(CC)cc2)c(=O)n3CC(=O)Nc2ccc(C)cc2)C1	/	.
COc1cccc(N2CCN(C(=O)c3cnc4c(-c5ccccc5)c(C)nn4c3C)CC2)c1	/	.
NC(=O)c1nsc(C(=O)N(c2cccc(F)c2)C(C(=O)NC2CCCC2)c2ccc(O)cc2)c1N (stereo not given)	.	.
CCOC(=O)N1CCc2c(sc(NCc3ccc(N(C)C)cc3)c2C(=O)Nc2ccccc2OCC)C1	/	.
S=C(NCc1ccc2[nH]c3c(c2c1)CCCC3)Nc1ccccc1	?	.
CCOC(=O)c1ccc(OCC2c3cc(OC)c(OC)cc3CCN2C(=O)Cc2ccc(F)cc2)cc1 (stereo not given)	/	.
CSc1ncc(C(=O)NCc2ccc(F)cc2)c(-c2ccccc2)n1	/	.
CCN(C(=O)C1CCN(S(=O)(=O)c2ccc3c(c2)CCCN3C(=O)C2CCC2)CC1)c1cccc(C)c1	/	.
COc1ccc(OC)c(S(=O)(=O)N2CCN(c3ncccn3)CC2)c1	.	.
CCCS(=O)(=O)N1CC(=O)N(c2cc(C)cc(C)c2)C(C)(C(=O)NC2CCCCCC2)C1 (stereo not given)	/	.
COc1cccc(C(=O)Nc2ccc3nc(SCC(=O)N4CCOCC4)sc3c2)c1	/	.
CCc1ccc(NC(=O)CSc2nc3c(c(=O)[nH]2)CN(Cc2ccc(C)cc2)CC3)cc1	/	.
NC(=O)C1CCN(C(=O)CC2(CC(=O)O)CCCCC2)CC1	.	.
SMILES	AmpC no deterg	AmpC inh detg
CCN(CC)c1nc2c(S(=O)(=O)c3ccccc3)nnn2c2ccc(Cl)cc12	/	.
O=C(CCNS(=O)(=O)c1cccc2nsnc12)Nc1ccc(F)cc1	/	.
Cc1nnc(Sc2cc(NCCO)c([N+](=O)[O-])c3nonc23)s1	.	?
Cc1cc(C)cc(NC(=O)C2CCN(c3nc4ccccc4nc3C(F)(F)F)CC2)c1	/	.
Nc1cc(-c2ccc(Cl)cc2)nn1S(=O)(=O)c1cccc2nsnc12	22µM	.
O=C(NCc1ccccc1)c1cnc(N2CCCCC2)c2ccccc12	/	.
O=C(/C=C/c1ccc(O)c(O)c1)c1ccc(S(=O)(=O)N2CCCCCC2)cc1	25.1µM	?
Cc1cccc(N2CCN(C(=O)C(Cc3ccccc3)NC(N)=O)CC2)c1C (stereo not given)	.	.
NNC(=O)c1cccc(S(=O)(=O)Nc2cccc(C(F)(F)F)c2)c1	.	.
O=C(CSc1ccc2nnc(-c3cccnc3)n2n1)N1CCc2ccccc21	.	?
Cc1noc(C)c1S(=O)(=O)N(CC(=O)NCc1ccccc1Cl)c1ccc(C(C)C)cc1	/	.
FC(F)Sc1ccc(NC(=S)NC(c2ccccc2)c2ccccc2)cc1	18µM	.
CC(C)(C)OC(=O)N1CCC(c2c(C(=O)NCCN3CCC(Cc4ccccc4)CC3)cnn2-c2ccccc2)CC1	/	.
Cc1[nH]c2ccccc2c1/C=N/NC(=O)CCC(=O)NCc1ccccc1	.	.
Cc1ccc(Cl)cc1N(C)C(=O)c1sc2nc3n(c(=O)c2c1C)CCCC3	/	.
CCOC(=O)CNC(=O)N1CCN(S(=O)(=O)c2ccc3c(ccn3C)c2)CC1	/	.
CCOc1ccc(-c2cn(-c3ccccc3OC)c(=S)[nH]2)cc1	.	.
CCOC(=O)c1c(/N=C/N(C)C)sc(/C=N/Nc2ccccc2)c1-c1ccccc1	15.8µM	.
COc1ccccc1C(=O)Nc1nnc(SCc2cc(=O)c3cc(Cl)ccc3[nH]2)s1	/	.
O=C(CSc1ccc2nnc(-c3ccc(Cl)cc3)n2n1)N1CCc2ccccc21	6.3µM	.
CN(C)CCCNc1oc(/C=C/c2ccc(F)cc2)nc1C#N	/	.
COC(=O)CS(=O)(=O)c1nnc([C@H](Cc2ccccc2)NC(=O)OC(C)(C)C)o1	?	35µM
COc1ccccc1N1CCN(C(=O)c2cc3c(=O)n(Cc4ccco4)ccc3nc2C)CC1	/	.
Cc1cc(C)c2nc(NNC(=O)c3ccc(S(=O)(=O)N4CCc5ccccc5C4)cc3)sc2c1	.	.
Cc1cc(C)cc(NC(=S)NCc2ccc3[nH]c4c(c3c2)CCCC4)c1	32µM	.
SMILES	AmpC no deterg	AmpC inh detg
Nc1cc(-c2ccc(Br)cc2)nn1S(=O)(=O)c1cccc2nsnc12	.	?
CCN(CC)C(=O)CSc1nc2cc3c(cc2c(=O)n1Cc1ccc(C(=O)NCCc2ccc(OC)c(OC)c2)cc1)OCO3	/	.
CCOc1ccc(-c2cn(-c3cccc(SC)c3)c(=O)[nH]2)cc1	35µM	.
CC(=O)N1c2ccc(S(=O)(=O)N3CCN(c4cc(Cl)ccc4C)CC3)cc2CC1C (stereo not given)	/	.
O=C(NCC1CCCCC1)c1cc2ccccc2cc1O	14.1µM	.
COc1ccc(NC(=O)c2cc(-c3ccc(C)c(C)c3O)n[nH]2)cc1Cl	18µM	?
CCCn1cc(S(=O)(=O)c2ccc(CC)cc2)c(=O)c2ccccc21	/	.
CCc1ccc(C2C(C#N)=C(N)SC(N)=C2C#N)cc1	8.9µM	.
CCOc1ccccc1CNc1ncnc2c1nc1n2CCCC1	/	.
O=C(NCc1ccc(F)cc1)C1CCN(S(=O)(=O)c2ccc3c(c2)CCCN3C(=O)C2CCC2)CC1	/	.
N#CC1=C(N)OC2=C(CCC/C2=C/c2ccoc2)C1c1ccoc1 (stereo not given)	0.28µM	.
COc1ccc(CCNC(=O)CSc2nc(-c3ccc(F)cc3)cc(C(F)(F)F)n2)cc1OC	/	.
COc1ccc(OC)c(S(=O)(=O)N2CCN(c3c(C)cccc3C)CC2)c1	39.8µM	?
CCOC(=O)CSc1ncc(OC)c(=O)[nH]1	?	.
Cc1nc(N2CCN(C(=O)c3cccs3)CC2)c2c3c(sc2n1)CCCC3	.	35.5µM
CCOC(=O)c1c(-c2ccc(C)o2)csc1NC(=O)CSc1nnc(C)s1	.	.
Cc1ccc(C(=O)N(Cc2ccco2)Cc2sccc2C)cc1	/	.
O=C(CC(=O)c1ccccc1)Nc1cc(C(F)(F)F)ccc1Cl	25.1µM	.

Screening results as filed in PubChem.
